Activity calls are given as the source filed them. How the calls were made is not given here.

This assay relates to Aerobactin synthetase IucA (Klebsiella pneumoniae hvKP1). Kind of assay: IucA enzyme inhibition, primary screen, biochemical, Spectrum library (AID 1346200).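 Further: 100% = wells without compound and 0% = wells lacking enzyme.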 Conditions: malachite green pyrophosphate, A620, at 8 µM, hits give low values.
As to `CN[C@@H]1[C@@H](O)C(OC2[C@@H](N)C[C@@H](N)[C@H](O[C@H]3O[C@H](C(C)O)[C@@H](O)[C@H](O)[C@H]3N)[C@H]2O)OC[C@]1(C)O` (stereo not given in full), the activity remaining was 111% (inactive).
The result for `COc1cc(OC)c(OC)cc1C=O` reads 109% (inactive).
As for `[N-]=[N+]=CC(=O)OCC(N)C(=O)O` (stereo not given), the figure is 105% (inactive); as for `C[C@H](N)[C@H](O)c1ccc(O)c(O)c1`, 102% (inactive); as for `S=C=NCc1ccccc1`, 83.8% (inactive).
The result for `O=C(O)CCCOc1ccc(Cl)cc1Cl` reads 103% (inactive); that for `CC[N+]1(C)CCCC(OC(=O)C(O)(c2ccccc2)c2ccccc2)C1` (stereo not given), 116% (inactive); that for `CC1=NCCc2c1[nH]c1cc(O)ccc21`, 98.9% (inactive).
With `C[C@@H](N)[C@@H](O)c1ccccc1`, the activity remaining is 122% (inactive).
The result for `COc1cc([C@@H]2c3cc4c(cc3[C@@H](O)C3COC(=O)C32)OCO4)cc(OC)c1O` (stereo not given in full) reads 118% (inactive); that for `ClC1C(Cl)C(Cl)C(Cl)C(Cl)C1Cl` (stereo not given), 113% (inactive).
Take `O=C(O)CC[N+](=O)[O-]`: the activity remaining is 105% (inactive).
Consider `C=CCC1(C(C)CCC)C(=O)N=C(S)NC1=O` (stereo not given), for which the activity remaining was 110% (inactive).
The result for `O=C1C=C2C=C[C@@H]3C[C@@]2(O1)[C@H]1CCCCN31` reads 109% (inactive); that for `CCCCCCCCCCCCCCCC[n+]1ccccc1`, 111% (inactive); that for `OC1CCCCC1N1CCC(c2ccccc2)CC1` (stereo not given), 87.4% (inactive).
For `N[C@H](CO)Cc1ccccc1`, the activity remaining is 102% (inactive).
On to `CC(N)Cc1ccc(O)cc1` (stereo not given), for which the activity remaining is 111% (inactive).
As to `CC[C@@H]1C(=O)OC[C@@H]1Cc1cncn1C`, the activity remaining was 115% (inactive).
For the compound `O=C1C(Cl)=C(Cl)C(=O)C(Cl)=C1Cl`, the activity remaining is 100% (inactive).
Consider `COc1cc2c(cc1OC)C(C)NCC2` (stereo not given), for which the activity remaining is 101% (inactive).
The result for `CC1(C)C2CC(=O)[C@]3(C)C(CC[C@@]4(C)[C@H](c5ccoc5)OC(=O)C5OC543)[C@@]2(C)[C@@H](O)C[C@H]1O` (stereo not given in full) reads 107% (inactive); that for `O=[N+]([O-])c1cc([As](=O)(O)O)ccc1O`, 112% (inactive).
On to `COc1cc2ccc(=O)oc2c2ccoc12`, for which the activity remaining was 119% (inactive).
For `COc1ccc2c(c1O)-c1c(OC)c(OC)cc3c1[C@H](C2)N(C)CC3`, the activity remaining is 116% (inactive).
As for `COc1ccc2c(c1)[nH]c1c(C)nccc12`, the figure is 104% (inactive).
As for `O=C(O)CCC1NCC2CC1CN1CCCCC21` (stereo not given), the figure is 120% (inactive).
On to `NC(N)=NOCC[C@H](N)C(=O)O`, for which the activity remaining was 113% (inactive).
`CN1C2CCC1CC(OC(c1ccccc1)c1ccccc1N)C2` (stereo not given): the activity remaining was 118% (inactive).
As for `COC1=C[C@@H]2[C@@H]3Cc4ccc(OC)c(O)c4[C@]2(CCN3C)CC1=O`, the figure is 94.1% (inactive); as for `C[C@H]1CCCC(=O)CCC/C=C/c2cc(O)cc(O)c2C(=O)O1`, 103% (inactive); as for `O=C1C=CC(=O)c2c(O)cccc21`, 127% (inactive).
In the case of `CCOP(=S)(OCC)Oc1nc(Cl)c(Cl)cc1Cl`, the activity remaining was 79.3% (inactive).
The result for `NCCc1c[nH]c2ccccc12` reads 113% (inactive); that for `CN[C@@H](C)[C@@H](O)c1ccccc1`, 98.2% (inactive).
The result for `COc1ccc2c3c([nH]c2c1)C(C)=NCC3` reads 124% (inactive).
As for `CN1CCc2cc3c(cc2C1O)OCO3` (stereo not given), the activity remaining was 118% (inactive).
Regarding `CNC(C)C(O)c1ccccc1` (stereo not given), the activity remaining is 81.5% (inactive).
As for `CN(C)[C@@H]1C(=O)C(C(N)=O)=C(O)[C@@]2(O)C(=O)C3=C(O)c4c(O)ccc(Cl)c4[C@@](C)(O)[C@H]3C[C@@H]12`, the activity remaining is 117% (inactive).
As to `CC1=C(O)C(=O)C=C2C1=CC=C1[C@@]2(C)CC[C@@]2(C)[C@@H]3C[C@](C)(C(=O)O)CC[C@]3(C)CC[C@]12C`, the activity remaining is 122% (inactive).

Values taken from PubChem BioAssay.
